Measured values taken from PubChem BioAssay AID504894 (National Center for Advancing Translational Sciences (NCATS), 2011).
Fewer than 10 of roughly 330,000 compounds were called active. Calls follow the shape of the dose curve; as a rule, active = well fitted activation curve with a large enough effect; inconclusive = small, poorly fitted or top-dose-only effect, or another doubt; inactive = no such curve, though single readings can be large or run the other way. These entries were drawn from the full list.

Assay: Activators of T cell receptors: qHTS campaign
Details: primary human leukocytes, anti-CD3, IL-2 HTRF, 48 h; series mostly up to 9.22 µM
Description: Normally activation of naive T cells requires two signals. 1. A signal through the T cell receptor (TCR) which provides antigen specificity to the response. 2. Signals through co-stimulatory molecules, which are necessary for proliferation, survival and cytokine production. In the absence of co-stimulatory signals T cells are not effectively activated, and may even be rendered anergic or unresponsive to subsequent signaling. This lack of costimulation has been shown in multiple model systems to be a major factor in the limited strength and effectiveness of anti-tumor T cell responses. The goal of this project is to identify small molecule compounds that will stimulate T cell activation in the presence of TCR signaling but in the absence of co-stimulatory signals, thereby allowing activation of naive T cells in the absence of co-stimulation. Identification of such compounds would have clear experimental and clinical applications in instances where desirable antigen-specific immune responses are not generated due to a lack of co-stimulation, for example in the generation of anti-tumor responses. In collaboration between the National Cancer Institute and NIH Chemical Genomics Center, a high-throughput amenable screen was developed to discover small molecules that co-stimulate and activate human T cell receptors. The screen will be carried out using a novel homogeneous time resolved fluorescence energy transfer (HTRF) assay to measure production of the cytokine IL-2 by activated T cells and will be tested against the NIH Molecular Libraries Small Molecule Repository (MLSMR). NIH Chemical Genomics Center [NCGC] NIH Molecular Libraries Probe Centers Network [MLPCN] MLPCN Grant: MH090820-01 Assay Submitter (PI): Richard Hodes, National Cancer Institute, NIH
Primary human leukocytes are incubated with a-CD3 beads and compounds for 48 hr. The amount of secreted IL-2 is then assayed with a HTRF IL-2 kit. The presence of IL-2 cytokine captures the detection reagents and brings the a-IL-2-K and a-IL-2-d2 into close proximity. Upon excitation with 320nm light, the europium cryptate is capable of transferring energy to acceptor molecules within close proximity, resulting in acceptor molecule emission at 665nm.

outcome, inactive:
O=C(O)C1C2C=CC(O2)C1C(=O)Nc1ccccn1 (centres undefined)
O=C(NCc1ccccc1)c1cccc(NC(=O)C2CCCCC2)c1
O=C(NCCc1ccccc1)c1cccc(NC(=O)c2ccccc2)c1
CCOc1ccc(CCNC(=O)COC(=O)C2CCN(S(=O)(=O)c3ccccc3)CC2)cc1OCC
COc1ccc(-c2ccc3c(c2)[C@@H]2C[C@H](N(C)S(=O)(=O)c4ccccc4)[C@H]([C@H](C)O)C(=O)N2CC3)cc1
Oc1c(CN2CCOCC2)ccc(CN2CCOCC2)c1O
COc1ccc(C2NCCCC2c2ccccc2)cc1 (centres undefined)
O=C(NN=Cc1ccccc1)c1ccccc1
CCC1(C)COC(c2ccc(OC)c(OC)c2)OC1 (centres undefined)
Cc1ccccc1N1CCN(C(=O)c2cccnc2)CC1
CSCCC(NC(=O)COc1ccccc1)C(=O)N1CCN(c2cccc(C(F)(F)F)c2)CC1 (centres undefined)
O=S1(=O)CCOC[C@H](Cc2ccccc2)N1Cc1ccccc1Br
CC(Nc1ccc([N+](=O)[O-])cc1[N+](=O)[O-])c1ccccc1 (centres undefined)
NN=C(NN=Cc1ccccc1)c1ccccc1
Cn1c(=S)sc2ccc3ccccc3c21
Nc1ncnc2c1cnn2C1CC(O)C(CO)O1 (centres undefined)
COc1ccc(CS(=O)/C(Cl)=C(/Cl)C(=O)Nc2ccc(OC)nc2)cc1 (centres undefined)
N=C1c2ccccc2-c2ccccc21
C/C(=N\Nc1ccccc1)c1cccs1
CCCCCCCCNS(=O)(=O)CCNC1CCCCC1
O=S1(=O)CSCS(=O)(=O)C1
Cc1ccc(SCC(=O)N2CCN(c3ccc(F)cc3)CC2)cc1
Cc1nc(Nc2ccccc2C)c2cnn(C)c2n1
COc1ccc(NC(=O)/C(N=Nc2cccc(S(=O)(=O)Nc3ccc(SC(F)F)cc3)c2)=C(\C)O)cc1
O=C1CC[C@@H]2CC3(C[C@@H]4CCN1[C@H]24)Nc1cc([N+](=O)[O-])ccc1NC3=NC1CCCCC1 (some centres undefined)
N#CC1=C(N)Oc2cc(N)ccc2C1c1ccccc1 (centres undefined)
CN(CCc1ccccc1)C(=O)c1cccc(NC(=O)Cc2cccc(NC(=O)C3CCCN(C(=O)C4CCC4)C3)c2)c1 (centres undefined)
COc1ccc(Nc2ccc3ccccc3c2)cc1
COC1=NC2=NCCN2C(OC)=N1
